Measured values: the supplement of paper PMC4466140

Assays:
Assay in all cases: SPOT peptide array binding signal intensity (averaged, normalized) (arbitrary units (background-subtracted, floor 0; scale differs between SH3 domains)); higher = stronger binding of the SH3 domain to the peptide
AgAbp1 = molecular target: AgAbp1
Summary of the method: (§1)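 To measure binding, SH3 domains from four yeast species were fused to GST, expressed in E. coli BL21(DE3) and purified on glutathione Sepharose. Each domain was incubated at 10 μg/ml overnight at 4°C on cellulose membranes with synthetic 15-mer peptides whose cysteines were replaced by serines. Anti-GST antibody, an HRP anti-mouse secondary and luminol were used for detection, and images were quantified with Genespotter. Reported binding signal is normalized, background-subtracted spot intensity averaged over replicates, in arbitrary units that differ between domains.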

AgBbc1 = molecular target: AgBbc1
Summary of the method: as §1

AgBem1-D1 = molecular target: AgBem1-D1
Summary of the method: as §1

AgBzz1-D1 = molecular target: AgBzz1-D1
Summary of the method: as §1

AgBzz1-D2 = molecular target: AgBzz1-D2
Summary of the method: as §1

AgCyk3 = molecular target: AgCyk3
Summary of the method: as §1

AgFus1 = molecular target: AgFus1
Summary of the method: as §1

AgHof1 = molecular target: AgHof1
Summary of the method: as §1

AgHse1 = molecular target: AgHse1
Summary of the method: as §1

AgLsb1 = molecular target: AgLsb1
Summary of the method: as §1

AgLsb4 = molecular target: AgLsb4
Summary of the method: as §1

AgMyo5 = molecular target: AgMyo5
Summary of the method: as §1

AgNbp2 = molecular target: AgNbp2
Summary of the method: as §1

AgRvs167 = molecular target: AgRvs167
Summary of the method: as §1

AgSho1 = molecular target: AgSho1
Summary of the method: as §1

AgSla1-D1-D2 = molecular target: AgSla1-D1-D2
Summary of the method: as §1

AgSla1-D3 = molecular target: AgSla1-D3
Summary of the method: as §1

CaAbp1-D1 = molecular target: CaAbp1-D1
Summary of the method: as §1

CaAbp1-D2 = molecular target: CaAbp1-D2
Summary of the method: as §1

CaBbc1 = molecular target: CaBbc1
Summary of the method: as §1

CaBem1-D1 = molecular target: CaBem1-D1
Summary of the method: as §1

CaBzz1-D1 = molecular target: CaBzz1-D1
Summary of the method: as §1

CaBzz1-D2 = molecular target: CaBzz1-D2
Summary of the method: as §1

CaCyk3 = molecular target: CaCyk3
Summary of the method: as §1

CaFus1 = molecular target: CaFus1
Summary of the method: as §1

CaHof1 = molecular target: CaHof1
Summary of the method: as §1

CaHse1 = molecular target: CaHse1
Summary of the method: as §1

CaLsb1 = molecular target: CaLsb1
Summary of the method: as §1

CaLsb4 = molecular target: CaLsb4
Summary of the method: as §1

CaMyo5 = molecular target: CaMyo5
Summary of the method: as §1

CaNbp2 = molecular target: CaNbp2
Summary of the method: as §1

CaRvs167 = molecular target: CaRvs167
Summary of the method: as §1

CaRvs167-3 = molecular target: CaRvs167-3
Summary of the method: as §1

CaSho1 = molecular target: CaSho1
Summary of the method: as §1

CaSla1-D1-D2 = molecular target: CaSla1-D1-D2
Summary of the method: as §1

CaSla1-D3 = molecular target: CaSla1-D3
Summary of the method: as §1

ScAbp1 = molecular target: ScAbp1
Summary of the method: as §1

ScBbc1 = molecular target: ScBbc1
Summary of the method: as §1

ScBem1-D1 = molecular target: ScBem1-D1
Summary of the method: as §1

ScBzz1-D1 = molecular target: ScBzz1-D1
Summary of the method: as §1

ScBzz1-D2 = molecular target: ScBzz1-D2
Summary of the method: as §1

ScCyk3 = molecular target: ScCyk3
Summary of the method: as §1

ScFus1 = molecular target: ScFus1
Summary of the method: as §1

ScHof1 = molecular target: ScHof1
Summary of the method: as §1

ScHse1 = molecular target: ScHse1
Summary of the method: as §1

ScLsb1 = molecular target: ScLsb1
Summary of the method: as §1

ScLsb2 = molecular target: ScLsb2
Summary of the method: as §1

ScLsb3 = molecular target: ScLsb3
Summary of the method: as §1

ScLsb4 = molecular target: ScLsb4
Summary of the method: as §1

ScMyo3 = molecular target: ScMyo3
Summary of the method: as §1

ScMyo5 = molecular target: ScMyo5
Summary of the method: as §1

ScNbp2 = molecular target: ScNbp2
Summary of the method: as §1

ScPex13 = molecular target: ScPex13
Summary of the method: as §1

ScRvs167 = molecular target: ScRvs167
Summary of the method: as §1

ScSho1 = molecular target: ScSho1
Summary of the method: as §1

ScSla1-D1-D2 = molecular target: ScSla1-D1-D2
Summary of the method: as §1

ScSla1-D3 = molecular target: ScSla1-D3
Summary of the method: as §1

SpAbp1-D1 = molecular target: SpAbp1-D1
Summary of the method: as §1

SpBbc1 = molecular target: SpBbc1
Summary of the method: as §1

SpBzz1-D1 = molecular target: SpBzz1-D1
Summary of the method: as §1

SpBzz1-D2 = molecular target: SpBzz1-D2
Summary of the method: as §1

SpCyk3 = molecular target: SpCyk3
Summary of the method: as §1

SpHof1 = molecular target: SpHof1
Summary of the method: as §1

SpHof1-2 = molecular target: SpHof1-2
Summary of the method: as §1

SpHof1-3 = molecular target: SpHof1-3
Summary of the method: as §1

SpHse1 = molecular target: SpHse1
Summary of the method: as §1

SpLsb1 = molecular target: SpLsb1
Summary of the method: as §1

SpLsb4 = molecular target: SpLsb4
Summary of the method: as §1

SpMyo1 = molecular target: SpMyo1
Summary of the method: as §1

SpNbp2 = molecular target: SpNbp2
Summary of the method: as §1

SpPex13 = molecular target: SpPex13
Summary of the method: as §1

SpRvs167 = molecular target: SpRvs167
Summary of the method: as §1

SpSla1-D1-D2 = molecular target: SpSla1-D1-D2
Summary of the method: as §1

SpSla1-D3 = molecular target: SpSla1-D3
Summary of the method: as §1

RSVKRPRRAPRPVVS
SPOT peptide array binding signal intensity (AgAbp1): 124
SPOT peptide array binding signal intensity (AgBbc1): 434
SPOT peptide array binding signal intensity (AgBem1-D1): 116
SPOT peptide array binding signal intensity (AgBzz1-D1): 54.5
SPOT peptide array binding signal intensity (AgBzz1-D2): 19
SPOT peptide array binding signal intensity (AgCyk3): 2
SPOT peptide array binding signal intensity (AgFus1): 372
SPOT peptide array binding signal intensity (AgHof1): 49
SPOT peptide array binding signal intensity (AgHse1): 592
SPOT peptide array binding signal intensity (AgLsb1): 4.5
SPOT peptide array binding signal intensity (AgLsb4): 150
SPOT peptide array binding signal intensity (AgMyo5): 1.25
SPOT peptide array binding signal intensity (AgNbp2): 908
SPOT peptide array binding signal intensity (AgRvs167): 2.17
SPOT peptide array binding signal intensity (AgSho1): 5
SPOT peptide array binding signal intensity (AgSla1-D1-D2): 15
SPOT peptide array binding signal intensity (AgSla1-D3): 6.25
SPOT peptide array binding signal intensity (CaAbp1-D1): 586
SPOT peptide array binding signal intensity (CaAbp1-D2): 430
SPOT peptide array binding signal intensity (CaBbc1): 663
SPOT peptide array binding signal intensity (CaBem1-D1): 140
SPOT peptide array binding signal intensity (CaBzz1-D1): 108
SPOT peptide array binding signal intensity (CaBzz1-D2): 165
SPOT peptide array binding signal intensity (CaCyk3): 106
SPOT peptide array binding signal intensity (CaFus1): 208
SPOT peptide array binding signal intensity (CaHof1): 2
SPOT peptide array binding signal intensity (CaHse1): 47.5
SPOT peptide array binding signal intensity (CaLsb1): 0.75
SPOT peptide array binding signal intensity (CaLsb4): 1720
SPOT peptide array binding signal intensity (CaMyo5): 2
SPOT peptide array binding signal intensity (CaNbp2): 1160
SPOT peptide array binding signal intensity (CaRvs167): 20.3
SPOT peptide array binding signal intensity (CaRvs167-3): 26.5
SPOT peptide array binding signal intensity (CaSho1): 198
SPOT peptide array binding signal intensity (CaSla1-D1-D2): 990
SPOT peptide array binding signal intensity (CaSla1-D3): 0.5
SPOT peptide array binding signal intensity (ScAbp1): 113
SPOT peptide array binding signal intensity (ScBbc1): 306
SPOT peptide array binding signal intensity (ScBem1-D1): 46.5
SPOT peptide array binding signal intensity (ScBzz1-D1): 11.5
SPOT peptide array binding signal intensity (ScBzz1-D2): 26
SPOT peptide array binding signal intensity (ScCyk3): 32
SPOT peptide array binding signal intensity (ScFus1): 260
SPOT peptide array binding signal intensity (ScHof1): 5.25
SPOT peptide array binding signal intensity (ScHse1): 1150
SPOT peptide array binding signal intensity (ScLsb1): 156
SPOT peptide array binding signal intensity (ScLsb2): 31.5
SPOT peptide array binding signal intensity (ScLsb3): 3170
SPOT peptide array binding signal intensity (ScLsb4): 192
SPOT peptide array binding signal intensity (ScMyo3): 1
SPOT peptide array binding signal intensity (ScMyo5): 4.25
SPOT peptide array binding signal intensity (ScNbp2): 2270
SPOT peptide array binding signal intensity (ScPex13): 2.75
SPOT peptide array binding signal intensity (ScRvs167): 75
SPOT peptide array binding signal intensity (ScSho1): 344
SPOT peptide array binding signal intensity (ScSla1-D1-D2): 839
SPOT peptide array binding signal intensity (ScSla1-D3): 15.8
SPOT peptide array binding signal intensity (SpAbp1-D1): 146
SPOT peptide array binding signal intensity (SpBbc1): 12
SPOT peptide array binding signal intensity (SpBzz1-D1): 250
SPOT peptide array binding signal intensity (SpBzz1-D2): ≤ 0
SPOT peptide array binding signal intensity (SpCyk3): 2
SPOT peptide array binding signal intensity (SpHof1): 268
SPOT peptide array binding signal intensity (SpHof1-2): 7
SPOT peptide array binding signal intensity (SpHof1-3): 748
SPOT peptide array binding signal intensity (SpHse1): 234
SPOT peptide array binding signal intensity (SpLsb1): 214
SPOT peptide array binding signal intensity (SpLsb4): 2230
SPOT peptide array binding signal intensity (SpMyo1): 16
SPOT peptide array binding signal intensity (SpNbp2): 412
SPOT peptide array binding signal intensity (SpPex13): 10.5
SPOT peptide array binding signal intensity (SpRvs167): 11.2
SPOT peptide array binding signal intensity (SpSla1-D1-D2): ≤ 0
SPOT peptide array binding signal intensity (SpSla1-D3): 3
